# Data from publication PMC11062922 (Nature Chemical Biology, 2023).
# Where two headings read alike, the source gives them in different places.
# Test system: ULK3
# Conditions: read-out: apparent Kd, n = 1
substance,measurement,setting,value
Lestaurtinib,potency estimated from few doses,"compound concentrations:100 nM and 1000 nM (sheet 'Lestaurtinib' of Supplementary Table 1),run:Lestaurtinib_02482_R2,Plate:MR011",244 nM
same,potency estimated from few doses,"compound concentrations:100 nM and 1000 nM (sheet 'Lestaurtinib' of Supplementary Table 1),run:Lestaurtinib_02482_R3,Plate:MR011",219 nM
same,potency estimated from few doses,"compound concentrations:100 nM and 1000 nM (sheet 'Lestaurtinib' of Supplementary Table 1),run:Lestaurtinib_02487_R1,Plate:MR012",144 nM
same,potency estimated from few doses,"compound concentrations:100 nM and 1000 nM (sheet 'Lestaurtinib' of Supplementary Table 1),run:Lestaurtinib_02487_R2,Plate:MR012",219 nM
same,potency estimated from few doses,"compound concentrations:100 nM and 1000 nM (sheet 'Lestaurtinib' of Supplementary Table 1),run:Lestaurtinib_02487_R3,Plate:MR012",250 nM
same,potency estimated from few doses,"compound concentrations:100 nM and 1000 nM (sheet 'Lestaurtinib' of Supplementary Table 1),run:Lestaurtinib_02496_R1,Plate:MR013",131 nM
same,potency estimated from few doses,"compound concentrations:100 nM and 1000 nM (sheet 'Lestaurtinib' of Supplementary Table 1),run:Lestaurtinib_02496_R2,Plate:MR013",165 nM
same,potency estimated from few doses,"compound concentrations:100 nM and 1000 nM (sheet 'Lestaurtinib' of Supplementary Table 1),run:Lestaurtinib_02496_R3,Plate:MR013",254 nM
same,potency estimated from few doses,"compound concentrations:100 nM and 1000 nM (sheet 'Lestaurtinib' of Supplementary Table 1),run:Lestaurtinib_02566_R1,Plate:MR014",153 nM
same,potency estimated from few doses,"compound concentrations:100 nM and 1000 nM (sheet 'Lestaurtinib' of Supplementary Table 1),run:Lestaurtinib_02566_R3,Plate:MR014",242 nM
same,potency estimated from few doses,"compound concentrations:100 nM and 1000 nM (sheet 'Lestaurtinib' of Supplementary Table 1),run:Lestaurtinib_02572_R3,Plate:MR015",329 nM
same,potency estimated from few doses,"compound concentrations:100 nM and 1000 nM (sheet 'Lestaurtinib' of Supplementary Table 1),run:Lestaurtinib_02577_R2,Plate:MR016",271 nM
same,potency estimated from few doses,"compound concentrations:100 nM and 1000 nM (sheet 'Lestaurtinib' of Supplementary Table 1),run:Lestaurtinib_02577_R3,Plate:MR016",224 nM
same,potency estimated from few doses,"compound concentrations:100 nM and 1000 nM (sheet 'Lestaurtinib' of Supplementary Table 1),run:Lestaurtinib_02584_R1,Plate:MR017",232 nM
same,potency estimated from few doses,"compound concentrations:100 nM and 1000 nM (sheet 'Lestaurtinib' of Supplementary Table 1),run:Lestaurtinib_02584_R2,Plate:MR017",261 nM
same,potency estimated from few doses,"compound concentrations:100 nM and 1000 nM (sheet 'Lestaurtinib' of Supplementary Table 1),run:Lestaurtinib_02584_R3,Plate:MR017",254 nM
same,potency estimated from few doses,"compound concentrations:100 nM and 1000 nM (sheet 'Lestaurtinib' of Supplementary Table 1),run:Lestaurtinib_02601_R1,Plate:MR018",290 nM
same,potency estimated from few doses,"compound concentrations:100 nM and 1000 nM (sheet 'Lestaurtinib' of Supplementary Table 1),run:Lestaurtinib_02601_R2,Plate:MR018",271 nM
same,potency estimated from few doses,"compound concentrations:100 nM and 1000 nM (sheet 'Lestaurtinib' of Supplementary Table 1),run:Lestaurtinib_02601_R3,Plate:MR018",297 nM
same,potency estimated from few doses,"compound concentrations:100 nM and 1000 nM (sheet 'Lestaurtinib' of Supplementary Table 1),run:Lestaurtinib_02624_R2,Plate:MR020",258 nM
same,potency estimated from few doses,"compound concentrations:100 nM and 1000 nM (sheet 'Lestaurtinib' of Supplementary Table 1),run:Lestaurtinib_02624_R3,Plate:MR020",269 nM
same,potency estimated from few doses,"compound concentrations:100 nM and 1000 nM (sheet 'Lestaurtinib' of Supplementary Table 1),run:Lestaurtinib_02724_R1,Plate:MR021",243 nM
same,potency estimated from few doses,"compound concentrations:100 nM and 1000 nM (sheet 'Lestaurtinib' of Supplementary Table 1),run:Lestaurtinib_02724_R2,Plate:MR021",220 nM
same,potency estimated from few doses,"compound concentrations:100 nM and 1000 nM (sheet 'Lestaurtinib' of Supplementary Table 1),run:Lestaurtinib_02741_R1,Plate:MR023",268 nM
same,potency estimated from few doses,"compound concentrations:100 nM and 1000 nM (sheet 'Lestaurtinib' of Supplementary Table 1),run:Lestaurtinib_02748_R1,Plate:MR024",144 nM
same,potency estimated from few doses,"compound concentrations:100 nM and 1000 nM (sheet 'Lestaurtinib' of Supplementary Table 1),run:Lestaurtinib_02748_R2,Plate:MR024",132 nM
same,potency estimated from few doses,"compound concentrations:100 nM and 1000 nM (sheet 'Lestaurtinib' of Supplementary Table 1),run:Lestaurtinib_02752_R1,Plate:MR025",260 nM
same,potency estimated from few doses,"compound concentrations:100 nM and 1000 nM (sheet 'Lestaurtinib' of Supplementary Table 1),run:Lestaurtinib_02765_R1,Plate:MR026",320 nM
same,potency estimated from few doses,"compound concentrations:100 nM and 1000 nM (sheet 'Lestaurtinib' of Supplementary Table 1),run:Lestaurtinib_02765_R3,Plate:MR026",304 nM
same,potency estimated from few doses,"compound concentrations:100 nM and 1000 nM (sheet 'Lestaurtinib' of Supplementary Table 1),run:Lestaurtinib_02768_R1,Plate:MR028",240 nM
same,potency estimated from few doses,"compound concentrations:100 nM and 1000 nM (sheet 'Lestaurtinib' of Supplementary Table 1),run:Lestaurtinib_02768_R3,Plate:MR028",206 nM
same,potency estimated from few doses,"compound concentrations:100 nM and 1000 nM (sheet 'Lestaurtinib' of Supplementary Table 1),run:Lestaurtinib_02802_R3,Plate:MR029",237 nM
same,potency estimated from few doses,"compound concentrations:100 nM and 1000 nM (sheet 'Lestaurtinib' of Supplementary Table 1),run:Lestaurtinib_02896_R2,Plate:MR030",236 nM
same,potency estimated from few doses,"compound concentrations:100 nM and 1000 nM (sheet 'Lestaurtinib' of Supplementary Table 1),run:Lestaurtinib_02896_R3,Plate:MR030",158 nM
same,potency estimated from few doses,"compound concentrations:100 nM and 1000 nM (sheet 'Lestaurtinib' of Supplementary Table 1),run:Lestaurtinib_03172_R1,Plate:MR031",259 nM
same,potency estimated from few doses,"compound concentrations:100 nM and 1000 nM (sheet 'Lestaurtinib' of Supplementary Table 1),run:Lestaurtinib_03252_R1,Plate:MR032",261 nM
same,potency estimated from few doses,"compound concentrations:100 nM and 1000 nM (sheet 'Lestaurtinib' of Supplementary Table 1),run:Lestaurtinib_03260_R1,Plate:MR033",314 nM
